In PubChem BioAssay (EPA / NIEHS) one finds outcome and AC50 data, which are given here for four molecules.

Read-out in experiment [1]: Plasminogen activator inhibitor-1 (PAI1), SERPINE1 (gene 5054)
The experiment in a line: BSK_CASM3C_PAI1: BioMAP Diversity Plus: CASM3C Assay for Plasminogen activator inhibitor-1 (PAI1) Biomarker Activity (AID 2284284).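 Also: PAI-1 protein level measured by ELISA 24 h after dosing.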 The settings on record: primary human coronary artery smooth muscle cells.

Read-out in experiment [2]: Monocyte Chemoattractant Protein-1 (MCP1), CCL2 (gene 6347)
As to the kind of experiment: BSK_hDFCGF_MCP1: BioMAP Diversity Plus: hDFCGF Assay for Monocyte Chemoattractant Protein-1 (MCP1) Biomarker Activity (AID 2284285). The settings on record: primary human foreskin fibroblasts. In outline:
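MCP-1 ELISA readout was taken 24 hours after dosing primary human dermal fibroblasts in the hDFCGF system, with DMSO as baseline. Parallel sulforhodamine B staining of total protein tracked overt cytotoxicity.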

Read-out in experiment [3]: Vascular cell adhesion molecule 1 (VCAM1), VCAM1 (gene 7412)
As to the kind of experiment: BSK_IMphg_VCAM1: BioMAP Diversity Plus: IMphg Assay for Vascular cell adhesion molecule 1 (VCAM1) Biomarker Activity (AID 2284286). The settings on record: primary human endothelial cells with macrophages. In outline: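 ELISA read-out of VCAM-1 on venular endothelial cell/macrophage co-cultures at 24 h post-treatment, with DMSO as baseline and positive-direction fitting. Parallel sulforhodamine B total-protein staining (560 nm) served as the overt cytotoxicity measure.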

Read-out in experiment [4]: Intercellular Adhesion Molecule 1 (ICAM1), ICAM1 (gene 3383)
The experiment in a line: BSK_hDFCGF_ICAM1: BioMAP Diversity Plus: hDFCGF Assay for Intercellular Adhesion Molecule 1 (ICAM1) Biomarker Activity (AID 2284287). The settings on record: primary human foreskin fibroblasts. In outline:
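ICAM-1 ELISA readout 24 h after dosing, DMSO as baseline, in human dermal foreskin fibroblast cultures. Cytotoxicity checked in parallel wells by SRB staining (0.1% SRB, 10% TCA fixation, 560 nm).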

Read-out in experiment [5]: CD40, CD40 (gene 958)
As to the kind of experiment: BSK_IMphg_CD40: BioMAP Diversity Plus: IMphg Assay for CD40 Biomarker Activity (AID 2284288). The settings on record: primary human endothelial cells with macrophages. The method in brief:
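ELISA read-out of cell-surface CD40 at 24 h in human venular endothelial cell/macrophage co-cultures. Activity fitted in the positive direction against DMSO; parallel SRB staining (560 nm) gauges overt cytotoxicity.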

Read-out in experiment [6]: TIMP metallopeptidase inhibitor 2 (TIMP2), TIMP2 (gene 7077)
As to the kind of experiment: BSK_hDFCGF_TIMP2: BioMAP Diversity Plus: hDFCGF Assay for TIMP metallopeptidase inhibitor 2 (TIMP2) Biomarker Activity (AID 2284289). The settings on record: primary human foreskin fibroblasts. The method in brief:
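Primary human foreskin fibroblasts in the hDFCGF system, dosed for 24 h; TIMP-2 level measured by ELISA, fitted in the positive direction against DMSO; cytotoxicity checked in parallel by sulforhodamine B total protein staining.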

Read-out in experiment [7]: Interleukin-1 alpha (IL1a), IL1A (gene 3552)
The experiment in a line: BSK_IMphg_IL1a: BioMAP Diversity Plus: IMphg Assay for Interleukin-1 alpha (IL1a) Biomarker Activity (AID 2284290). The settings on record: primary human endothelial cells with macrophages. The method in brief:
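IL-1α is quantified by ELISA at 24 h in the endothelial/macrophage IMphg co-culture, with gain of signal fitted relative to DMSO. Parallel SRB total-protein staining flags overt toxicity.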

Read-out in experiment [8]: E-selectin (Homo sapiens) (UniProt P16581)
As to the kind of experiment: BSK_IMphg_ESelectin: BioMAP Diversity Plus: IMphg Assay for Eselectin Biomarker Activity (AID 2284291). As to conditions: primary human endothelial cells with macrophages. The method in brief:
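Analysed against DMSO baseline in the positive fitting direction, this endpoint is an ELISA read of E-selectin. It comes from human venular endothelial cells co-cultured with macrophages, sampled 24 h post-dose.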

Experiment [9] is described as follows: BSK_IMphg_SRB: Viability Assessment in the BioMAP Diversity Plus: IMphg Assay (AID 2284292).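 Also: measured one day after compound addition.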 As to conditions: primary human endothelial cells with macrophages. In outline: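 SRB viability endpoint: cultures of human endothelial cells plus macrophages fixed with 10% TCA, stained with 0.1% SRB, read at 560 nm 24 h post-dosing. Only gain-of-signal fitted, relative to DMSO.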

Read-out in experiment [10]: Macrophage colony-stimulating factor (MCSF), CSF1 (gene 1435)
The experiment in a line: BSK_IMphg_MCSF: BioMAP Diversity Plus: IMphg Assay for Macrophage colony-stimulating factor (MCSF) Biomarker Activity (AID 2284293). The settings on record: primary human endothelial cells with macrophages. The method in brief:
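M-CSF was measured by ELISA in human venular endothelial cell/macrophage co-cultures dosed for 24 hours. Sulforhodamine B staining of parallel cultures assessed cytotoxicity; data fitted against DMSO baseline.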

Read-out in experiment [11]: Interleukin-10 (IL10), IL10 (gene 3586)
The experiment in a line: BSK_IMphg_IL10: BioMAP Diversity Plus: IMphg Assay for Interleukin-10 (IL10) Biomarker Activity (AID 2284294). As to conditions: primary human endothelial cells with macrophages. The method in brief:
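IL-10 read by ELISA after 24 h chemical exposure of primary human venular endothelial cell/macrophage cocultures, with DMSO as baseline. Parallel SRB staining (560 nm) gauged overt cytotoxicity.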

A short description of experiment [12]: BSK_IMphg_SRB.Mphg: Macrophage Viability Assessment in the BioMAP Diversity Plus: IMphg Assay (AID 2284295). As to conditions: primary human endothelial cells with macrophages. In outline:
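Cytotoxicity read-out: parallel cultures fixed with 10% TCA, stained with 0.1% sulforhodamine B, read at 560 nm. System combines venular endothelium and macrophages; sampled 24 h post-dosing, fitted positively relative to DMSO control.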

Read-out in experiment [13]: Thrombomodulin, THBD (gene 7056)
As to the kind of experiment: BSK_LPS_Thrombomodulin: BioMAP Diversity Plus: LPS Assay for Thrombomodulin Biomarker Activity (AID 2284296). As to conditions: primary human HUVEC with PBMC. The method in brief:
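Thrombomodulin on the surface of LPS-activated endothelial/PBMC co-cultures was quantified by ELISA at 24 hours post-dosing, with DMSO as baseline. Parallel SRB total-protein staining flagged overt cytotoxicity.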

Read-out in experiment [14]: CD69, CD69 (gene 969)
As to the kind of experiment: BSK_LPS_CD69: BioMAP Diversity Plus: LPS Assay for CD69 Biomarker Activity (AID 2284303). As to conditions: primary human HUVEC with PBMC. The method in brief: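 CD69 surface levels were read by ELISA after 24 h chemical treatment of an LPS-stimulated HUVEC plus PBMC co-culture; positive-direction fit against DMSO vehicle.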

Experiment [15] is described as follows: IUF_NPC2c_oligodendrocyte_migration_120hr: Leibniz Research Institute for Environmental Medicine (IUF) 120-hour Neural Progenitor Cell Migration Assay for Oligodendrocyte Migration (NPC2c) (AID 2284297).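 Also: O4-positive oligodendrocyte migration distance divided by radial glia migration distance.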 The method in brief:
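hNPC spheres (GW 16-19 cortex), PDL/laminin, DMEM/F12 3:1 + 1% N2, 37C. Dosing day 0–5, half feed day 3, DMSO ≤0.1%. Fixed 120 h; O4 ICC + Hoechst, HCI. Readout: mean oligodendrocyte distance from sphere edge / radial glia distance.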

Experiment [16] is described as follows: IUF_NPC2a_radial_glia_migration_120hr: Leibniz Research Institute for Environmental Medicine (IUF) 120-hour Neural Progenitor Cell Migration Assay for Radial Glia Migration (NPC2a) (AID 2284298). In outline:
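Hoechst-stained nuclei imaged at 120 h; algorithm maps sphere core by densest nuclei, sets migration edge at density threshold, gives radial glia migration distance (um) per well vs DMSO. hNPC spheres (0.3 mm), PDL/laminin, DMEM/F12 3:1 + 1% N2.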

Experiment [17] is described as follows: IUF_NPC2a_radial_glia_migration_72hr: Leibniz Research Institute for Environmental Medicine (IUF) 72-hour Neural Progenitor Cell Migration Assay for Radial Glia Migration (NPC2a) (AID 2284299). In outline:
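Readout: mean of four manual brightfield measurements of radial glia migration distance (um) at 72 h. hNPC spheres (0.3 mm) exposed to 7 compound concentrations plus solvent control on PDL/laminin, 37C, 5% CO2; activity fitted relative to DMSO.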

Experiment [18] in a line: IUF_NPC2b_neuronal_migration_120hr: Leibniz Research Institute for Environmental Medicine (IUF) 120-hour Neural Progenitor Cell Migration Assay for Neuron Migration (NPC2b) (AID 2284300). The method in brief: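 hNPC spheres, PDL/laminin, DMEM:F12 3:1 + 1% N2, 37C/5% CO2; 7 concentrations + solvent control (DMSO ≤0.1%), 5 d exposure, half-feed day 3. Fix 120 h, TUBB3 ICC, HCI: mean neuron migration distance ÷ glia distance.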

Experiment [19] can be described thus: IUF_NPC3_neuronal_differentiation_120hr: Leibniz Research Institute for Environmental Medicine (IUF) 120-hour Neuronal Differentiation Assay (NPC3) (AID 2284301). In outline:
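Neuronal differentiation of primary human neural progenitors measured by high-content imaging: percent TUBB3+ of Hoechst+ nuclei within migrated area at 120 h, seven-point serial dilution plus solvent control, gain or loss relative to DMSO.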

Experiment [20] can be described thus: IUF_NPC4_neurite_length_120hr: Leibniz Research Institute for Environmental Medicine (IUF) 120-hour Neuronal Morphology Assay for Neurite Length (NPC4) (AID 2284302). The method in brief: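 Neurons from differentiating human fetal neural progenitor spheres are scored for average neurite length after five days of compound exposure. Fitting uses DMSO as negative control.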

Usually AC50 stands for the concentration giving half of the maximal activity seen.

Values joined by “and” are separate entries in the source; they are usually repeats but may differ in a detail not shown here. Equal entries are not always repeated. Where a structure was tested more than once in an assay, its records may differ in their call. Active and inactive are the calls of the source. The calls were made as follows: active = hit-call score of the fitted dose curve at least 0.9, where 1 is the maximum; inactive = score below 0.9.

Sequence of E-selectin (Homo sapiens) (P16581 whole entry, looked up): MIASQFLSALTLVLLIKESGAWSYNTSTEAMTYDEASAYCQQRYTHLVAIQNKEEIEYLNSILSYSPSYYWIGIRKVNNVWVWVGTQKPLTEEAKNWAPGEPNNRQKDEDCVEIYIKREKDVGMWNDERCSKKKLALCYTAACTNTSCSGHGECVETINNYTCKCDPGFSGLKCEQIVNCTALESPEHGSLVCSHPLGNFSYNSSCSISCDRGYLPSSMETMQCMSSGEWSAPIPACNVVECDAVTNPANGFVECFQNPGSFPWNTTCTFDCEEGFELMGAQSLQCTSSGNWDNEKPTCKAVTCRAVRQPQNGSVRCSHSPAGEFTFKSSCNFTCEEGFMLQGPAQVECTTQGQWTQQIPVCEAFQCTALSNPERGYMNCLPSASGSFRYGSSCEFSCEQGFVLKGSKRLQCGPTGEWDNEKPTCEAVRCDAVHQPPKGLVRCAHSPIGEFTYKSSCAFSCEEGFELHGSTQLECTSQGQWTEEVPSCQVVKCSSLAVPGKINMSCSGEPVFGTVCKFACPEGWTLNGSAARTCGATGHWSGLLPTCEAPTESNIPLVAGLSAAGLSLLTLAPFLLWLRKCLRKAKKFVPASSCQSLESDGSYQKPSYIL

With `C=C(C)C(=O)OCCC(F)(F)C(F)(F)C(F)(F)C(F)(F)C(F)(F)C(F)(F)F`, the outcome in experiment [1], in [2], in experiment [3], in experiment [4], in experiment [5] and in [6] was inactive. Besides, the outcome in [7], in experiment [8], in experiment [9], in [10], in experiment [11] and in experiment [12] was inactive. Also, the outcome in experiment [13] and in experiment [14] was inactive.
As to `OCCC(F)(F)C(F)(F)C(F)(F)C(F)(F)C(F)(F)C(F)(F)F`, the result in experiment [1], in experiment [3], in experiment [5], in [7], in experiment [8] and in experiment [9] was inactive. The result in [10], in experiment [11], in [12], in experiment [13] and in experiment [14] was inactive. Further, the AC50 in [2] was 49.6 µM (active) and 54.3 µM (active); in experiment [4], 44 µM (active) and 54 µM (active); in experiment [6], 52.5 µM (active) and 47 µM (active); in experiment [8], 55.2 µM (active); in [12], 39.8 µM (active).
Regarding `C[C@@H]1C[C@H]2[C@@H]3CCC4=CC(=O)C=C[C@]4(C)[C@@]3(F)[C@@H](O)C[C@]2(C)[C@@]1(O)C(=O)COP(=O)(O)O`, the outcome in experiment [1], in [2], in experiment [3], in experiment [4], in experiment [5] and in [6] was inactive. Besides, the result in experiment [7], in experiment [9], in experiment [10], in experiment [12], in experiment [13] and in [14] was inactive. Also, the AC50 in [3] is 3.41 µM (active); in experiment [5], 13.3 µM (active); in experiment [6], 966 nM (active); in [7], 3.58 µM (active); in [8], 580 nM (active) and 1.5 µM (active); in [11] it was 954 nM (active) and 1.38 µM (active). Besides, the AC50 in experiment [12] was 4.66 µM (active).
Turning to `CC#C[C@]1(O)CC[C@H]2[C@@H]3CCC4=CC(=O)CCC4=C3[C@@H](c3ccc(N(C)C)cc3)C[C@@]21C`, the result in [15], in experiment [16], in [17], in [18], in [19] and in experiment [20] was inactive.
